# Results as given in PubChem BioAssay (NCATS).
# Results filed as inconclusive are left out. Where a call stands in place of a potency, no number is given. Active and inactive are the calls of the source. Calls come from the whole dose curve; as a rule, active = well fitted curve in the direction sought with a large enough effect; inconclusive = small, poorly fitted or top-dose-only effect, or another doubt; inactive = no such curve, though single readings can be large; an effect the other way counts as inactive or inconclusive.
# Columns and labels:
# [1] = molecular target: Aldehyde dehydrogenase, mitochondrial (Homo sapiens) (UniProt P05091); assay: qHTS for Inhibitors of the Aldehyde Dehydrogenase Family (ALDH2) Primary screen (AID 2061308); note: nearly all actives have a fitted effect of over 55% in size
# [2] = molecular target: Retinaldehyde dehydrogenase 3 (Homo sapiens) (UniProt P47895); assay: qHTS for Inhibitors of the Aldehyde Dehydrogenase Family (ALDH1A3) Primary screen (AID 2061315)
SMILES,Potency [1],Potency [2]
COc1ccc(-c2ccc3ncnc(NCc4nc(C)cs4)c3c2)cc1OC,inactive,inactive
Cc1nc(N2CCOCC2)c2nc(-c3ccccc3)n(CCCN(C)C)c2n1,inactive,inactive
Cc1cc(NS(=O)(=O)c2ccc3c(c2)CCC(=O)N3)ccc1Cl,inactive,inactive
C#CCOc1cc(C2=Nn3c(nnc3-c3cccc(OCC(C)=O)c3)SC2)ccc1OC,inactive,inactive
C=C1CCC2C(C)(C(=O)OC)CCCC2(C)C1CCC1=CCOC1=O (stereo not drawn),inactive,inactive
CCCCNc1ncc2c(-c3ccc(S(=O)(=O)N4CCOCC4)cc3)nn(C3CCC(O)CC3)c2n1 (stereo not drawn),inactive,inactive
C=C1C(=O)OC2/C=C(\COC(C)=O)CC/C=C(\C=O)CC(OC(=O)C(C)CC)C12 (stereo not drawn),inactive,inactive
O=[S+]([O-])(Nc1nccs1)c1ccc(NCc2ccc(Cl)c(Cl)c2)cc1,inactive,inactive
O=C(Nc1ccc(Cl)c(C(F)(F)F)c1)Nc1nnc(-c2cccnc2)s1,inactive,inactive
C=C1C(=O)OC2CC3(C)C(CC12)C(C)=CC(O)C3OC(C)=O (stereo not drawn),inactive,inactive
Cc1noc(C)c1-c1ccc(Nc2nc(-c3ccncc3)nc3ccccc23)cc1F,inactive,inactive
O=[S+]([O-])(c1ccc(OC(F)(F)F)cc1)N1CCN([S+](=O)([O-])c2ccc3c(c2)OCCO3)CC1,inactive,inactive
O=C(Nc1ccc(Cl)c(Cl)c1)Nc1nnc(N2CCNCC2)s1,inactive,inactive
c1nc(NCc2ccc3c(c2)OCO3)c2cc(-c3ccoc3)ccc2n1,inactive,inactive
CCCn1c(C)nc2c(Nc3ccccc3)nc(C)nc21,inactive,inactive
Cc1ccnc(NC(=S)N2CCN(c3cccc(C(F)(F)F)c3)C2)c1,inactive,inactive
O=C(/C=C/c1ccc(C(F)(F)F)cc1)Nc1cccc([S+](=O)([O-])Nc2ccccc2F)c1,inactive,inactive

SMILES,Potency [1],Potency [2]
Cc1ccc(OCCn2c(CCNC(=O)COc3ccccc3Br)nc3ccccc32)cc1,inactive,inactive
Cc1ccc(NS(=O)(=O)c2cc3c(cc2Cl)CCC(=O)N3)cc1C,inactive,inactive
CC(C)(C)OC(=O)NCC(=O)NNC(=O)c1nc2ccccc2[nH]1,inactive,inactive
NC(=O)Nc1cc(-c2ccc(CN3CCOCC3)c(F)c2)sc1C(=O)N[C@H]1CCCNC1,inactive,inactive
Fc1ccc(Nc2cc(-c3ccccc3)nc(-c3ccncc3)n2)cc1F,inactive,inactive
N#CN1CCC(NC(=O)c2ccc(C(F)(F)F)cc2)CC1,inactive,inactive
CC1CCC2(C1)N=C(Nc1nc3ccccc3o1)NC1=C2C(=O)CCC1 (stereo not drawn),inactive,inactive
CC(=O)N1c2ccc(S(=O)(=O)Nc3ccc(C)c(C)c3)cc2CC1C (stereo not drawn),inactive,inactive
C/C=C(\C)C(=O)O[C@H]1C=C(CO)C(=O)[C@H](OC(C)=O)[C@H]1C(C)C,inactive,inactive
COc1cccc(C2=Nn3c(nnc3-c3cccc(OC)c3)SC2)c1,inactive,inactive
COc1cccc(C(=O)NCCc2nc3ccccc3n2CCOc2ccc(C)cc2)c1,inactive,inactive
c1cc(NC2CCNCC2)nc(-c2cnc3ccccn23)c1,inactive,inactive
FC(F)(F)c1cccc(-c2ccc(CNc3nc(-c4ccccc4C(F)(F)F)nc4ccccc34)cc2)c1,inactive,inactive
COc1cccc(-c2ccc3ncnc(N(C)Cc4ccco4)c3c2)c1,inactive,inactive
O=C1c2ccccc2C(=O)N1c1ccccn1,inactive,inactive
CC(=O)c1ccc(N2CCN(S(=O)(=O)c3ccc4c(c3)CC(C)N4C(C)=O)CC2)cc1 (stereo not drawn),inactive,inactive
Cc1ccc(S(=O)(=O)Nc2ccccc2C(=O)Nc2nc(-c3ccccc3)cs2)cc1,inactive,inactive
